We go through 17 compounds from PubChem BioAssay (NCI).

Test systems include SK-MEL-2 melanoma; EKVX NSCLC; SN12C renal; UO-31 renal; ACHN renal; CAKI-1 renal; A498 renal; CCRF-CEM leukemia; MOLT-4 leukemia; TK-10 renal.
Holding throughout (assay): NCI-60 one-dose screen, 48 h (100 = growth as untreated, 0 = no growth, -100 = all killed)
Holding throughout (conditions): 10 µM

About 83,000 compounds went through this panel and 20% of them were active in at least one assay; those are over-represented in the sample as a whole.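 96-well plates, one dose, 48 hours. Percent growth reported; active if below 10.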 Values without a mark were called inactive. The source made the active and inactive calls.

Regarding `COc1ccc(N(C)c2ncnc3occ(C)c23)cc1`, the growth is -4.77% (active) with SK-MEL-2 melanoma; 42.1% with EKVX NSCLC; 34% in the test on SN12C renal; 26.5% with UO-31 renal; 29% in the test with ACHN renal; -6.13% (active) with CAKI-1 renal. In addition, the growth in the test on A498 renal is 68.7%; in the test with CCRF-CEM leukemia it was -20.9% (active); in the test with MOLT-4 leukemia, -1.42% (active).
With `COc1cc2cc(Oc3ccc(NC(=O)Nc4ccc(Cl)c(Cl)c4)cc3)c(C)nc2cc1OC`, the growth with SK-MEL-2 melanoma was -7.82% (active); with EKVX NSCLC, 21%; with SN12C renal it was 22.1%; with UO-31 renal, 3.69% (active); in the test with ACHN renal it was 16.4%; in the test with CAKI-1 renal it was 21.7%. The growth with A498 renal was 35.8%; with CCRF-CEM leukemia, 13.3%; in the test with MOLT-4 leukemia, 3.69% (active).
For `c1ccc(/C(=N\Nc2ccc3ccccc3n2)c2ccccn2)cc1`, the growth is -9.63% (active) with SK-MEL-2 melanoma; 15.1% in the test with EKVX NSCLC; 18.5% in the test with SN12C renal; 13.7% in the test with UO-31 renal; 0.2% (active) in the test with ACHN renal; -2.91% (active) in the test with CAKI-1 renal. The figures for the growth in the test with A498 renal, in the test with CCRF-CEM leukemia and in the test on MOLT-4 leukemia were -47.3% (active), -39% (active) and -21.8% (active), respectively.
Consider `Clc1nc2ccc(Br)cc2cc1-c1nc2ccccc2[nH]1`, for which the growth is 120% in the test with SK-MEL-2 melanoma; 50.3% in the test with EKVX NSCLC; 15.2% in the test on SN12C renal; 79.7% with UO-31 renal; 2.34% (active) in the test on ACHN renal; 84.2% with CAKI-1 renal. Besides, the growth was 39.9% in the test with A498 renal, 72.9% with CCRF-CEM leukemia and 47.2% in the test on MOLT-4 leukemia.
For the compound `COc1ccc(/C=C2\CCCC3=C2NC(N)=NC3c2ccc(OC)cc2)cc1` (configuration not stated), the growth in the test with SK-MEL-2 melanoma was 98.2%; with EKVX NSCLC, 92.1%; with SN12C renal, 86.7%; in the test on UO-31 renal, 72.8%; in the test with ACHN renal, 98.3%; in the test on CAKI-1 renal, 90.1%. In addition, the figures for the growth with A498 renal, in the test with CCRF-CEM leukemia and with MOLT-4 leukemia were 84.5%, 87.6% and 84.2%, respectively.
On to `COc1ccc(-c2onc(N)c2-c2cc(OC)c3c(c2)OCO3)cc1`, for which the growth in the test on SK-MEL-2 melanoma is 13.6%; in the test with EKVX NSCLC it was 62%; in the test on SN12C renal, 25.9%; with UO-31 renal it was 55.2%; with ACHN renal, 43.8%; with CAKI-1 renal it was 34%. Moreover, the growth is 12% with A498 renal, 14.5% with CCRF-CEM leukemia and 13.7% in the test on MOLT-4 leukemia.
For `COc1cc2cc(Oc3ccc(NC(=O)c4ccccc4)cc3)c(C)nc2cc1OC`, the growth in the test on SK-MEL-2 melanoma was 59.5%; with EKVX NSCLC, 89.8%; in the test with SN12C renal it was 81%; in the test with UO-31 renal it was 81.4%; in the test with ACHN renal, 80.8%; in the test with CAKI-1 renal, 85.3%. The growth in the test with A498 renal was 89%; with CCRF-CEM leukemia, 101%; with MOLT-4 leukemia, 89.9%.
Consider `NC1=NC(c2ccccc2)C2=C(N1)/C(=C/c1ccccc1)CCC2` (configuration not stated), for which the growth in the test on SK-MEL-2 melanoma was 87.1%; in the test with EKVX NSCLC, 95%; with SN12C renal, 91.6%; in the test on UO-31 renal it was 70.5%; in the test on ACHN renal, 108%; in the test with CAKI-1 renal, 93.8%. In addition, the results for the growth in the test on A498 renal, with CCRF-CEM leukemia and in the test on MOLT-4 leukemia were 75%, 91% and 77.8%, respectively.
For the compound `O=C(O)c1ccc(-n2cc(CNc3ccc(Oc4ccccc4)cc3)c(-c3ccccc3)n2)cc1`, the growth in the test on SK-MEL-2 melanoma is 88.5%; in the test with EKVX NSCLC, 85.1%; in the test with SN12C renal, 93.4%; in the test on UO-31 renal it was 76.6%; with TK-10 renal, 90.1%; in the test on ACHN renal, 87.4%. Besides, the growth in the test with MOLT-4 leukemia is -4.16% (active).
With `CCn1c(SC/C(=N/O)c2ccccc2)nnc1-c1ccccc1`, the growth with SK-MEL-2 melanoma was 108%; in the test on EKVX NSCLC, 90.6%; with SN12C renal, 88.6%; with UO-31 renal, 91.5%; in the test with ACHN renal, 105%; with CAKI-1 renal it was 89%. Moreover, the growth with A498 renal was 69.3%; in the test on CCRF-CEM leukemia, 88.9%; in the test on MOLT-4 leukemia, 94.8%.
As to `CC(C)N(CCOc1cccc(-c2nc3sccn3c2-c2ccnc(S(C)(=O)=O)n2)c1)C(C)C`, the growth in the test on SK-MEL-2 melanoma is 109%; in the test on EKVX NSCLC, 101%; in the test on SN12C renal, 83.9%; with UO-31 renal, 89.8%; in the test with ACHN renal, 93.7%; in the test on CAKI-1 renal, 93.3%. For the same compound, the growth in the test on A498 renal is 53.2%; in the test with CCRF-CEM leukemia it was 81%; in the test on MOLT-4 leukemia it was 84.3%.
As for `c1cnc2[nH]cc(-c3nc(-c4ccsc4)cs3)c2c1`, the growth with SK-MEL-2 melanoma was 102%; in the test with EKVX NSCLC, 42.6%; in the test on SN12C renal, 92%; in the test on UO-31 renal, 62.7%; in the test with TK-10 renal it was 138%; in the test on ACHN renal, 85.3%. For the same compound, the growth in the test with MOLT-4 leukemia was 79.6%.
With `CSc1nc2c(c(=O)n1C)CN(Cc1ccccc1)C(=O)CN2`, the growth with SK-MEL-2 melanoma was 86.3%; with EKVX NSCLC, 86%; in the test with SN12C renal it was 97.7%; with UO-31 renal, 78.3%; in the test with ACHN renal, 96.4%; in the test with CAKI-1 renal it was 88.6%. In addition, the growth is 92.4% in the test on A498 renal, 80.7% with CCRF-CEM leukemia and 92.5% in the test on MOLT-4 leukemia.
For `O=C1CC(=O)N(C(=O)c2nn(-c3ccc(Cl)cc3)cc2O)N1`, the growth was 53% in the test with SK-MEL-2 melanoma; 29.6% in the test with EKVX NSCLC; 45.1% in the test on SN12C renal; 25.6% with UO-31 renal; 38.3% with ACHN renal; -7.19% (active) in the test with CAKI-1 renal. The growth is 113% in the test on A498 renal, 5.93% (active) with CCRF-CEM leukemia and 16.6% with MOLT-4 leukemia.
Turning to `O=C(CCCCNC(=O)c1nc(-c2ccccc2)n(-c2ccccc2)n1)NO`, the growth in the test with SK-MEL-2 melanoma is 67.6%; in the test with EKVX NSCLC it was 80.7%; with SN12C renal it was 77.9%; in the test on UO-31 renal it was 86.4%; in the test with TK-10 renal it was 56%; in the test with ACHN renal, 102%. The growth in the test on MOLT-4 leukemia is 58.1%.
`CC(C)N(CCOc1ccc(-c2nc3sccn3c2-c2ccnc(S(C)(=O)=O)n2)cc1)C(C)C`: the growth with SK-MEL-2 melanoma was 106%; with EKVX NSCLC, 87.6%; with SN12C renal, 87.8%; in the test on UO-31 renal, 70%; with ACHN renal it was 101%; in the test on CAKI-1 renal, 84.2%. Besides, the growth is 60.3% in the test with A498 renal, 76.4% with CCRF-CEM leukemia and 52.4% in the test on MOLT-4 leukemia.
With `COc1nc2c(c(=O)n1C)CN(c1ccccc1)C(=O)C(C)N2` (configuration not stated), the growth with SK-MEL-2 melanoma is 90.8%; in the test on EKVX NSCLC it was 96.4%; with SN12C renal, 92%; in the test with UO-31 renal, 78.7%; with ACHN renal, 93.9%; in the test on CAKI-1 renal it was 100%. For the same compound, the growth in the test with A498 renal is 115%; in the test with CCRF-CEM leukemia, 97.2%; in the test with MOLT-4 leukemia it was 93.7%.
